PubChem BioAssay
Unmarked numbers belong to inactive results. This is one part of the list. Calls of active or inactive are those of the source. Unless noted, no rule for the calls is given here.

Assays:
[1] = Apaf-1 inhibitors, single-dose retest, confirmation, biochemical, fluorescence, DEVD-Rh110, 20 µM (AID 504614;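 active = mean inhibition of at least 40% at 20 µM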;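 also: plate controls were DMSO wells for no effect and DEVD-CHO caspase inhibitor control wells for full effect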); settings: reconstituted apoptosome, caspase-3 DEVD-Rh110 fluorescence; at 20 µM; stronger effect = higher value
[2] = Rh110 fluorescence interference by putative Apaf-1 inhibitors, confirmation, artefact control for Apaf-1 inhibitor project, biochemical, 20 µM (AID 504615;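 active = signal rise of 40% or more at 20 µM, treated as a fluorescence artifact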); settings: quenched caspase reaction, at 20 µM, stronger effect = higher value
[3] = inhibition of Brca1/Bard1 split-luciferase complementation, confirmation, counter-screen for Mdm2/MdmX interaction inhibitor project, luminescence, single concentration (AID 504668); settings: Brca1/Bard1 bimolecular luciferase complementation counterscreen, at 8 µM, stronger effect = higher value
[4] = HIF-2a reporter inhibitor retest, confirmation, luminescence, 786-0 RCC cells (AID 651580;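 active = mean inhibition across four replicates of at least 40 percent at the single tested concentration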); settings: HIF-2a luciferase reporter luminescence, overnight, at 18.8 µM, stronger effect = higher value
[5] = HIF-1a luciferase reporter signal reduction – MiaPaCa-2 cells, single concentration, counter-screen for HIF-2a inhibitor project, confirmation (AID 651589;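 active = mean inhibition of the reporter signal across four replicates at the single tested dose of 50% or more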); settings: MiaPaCa-2 HIF-1a luciferase reporter, desferoxamine, overnight; at 18.8 µM; stronger effect = higher value
[6] = target: COP9 signalosome complex subunit 5 (Homo sapiens) (UniProt Q92905); test: Csn5 deneddylation inhibitors, confirmation, biochemical, fluorescence polarization, single concentration, SCF-Nedd8OG substrate (AID 720654; in the data active = inhibition above about 50%;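 also: 0% = DMSO with enzyme and 100% = no enzyme wells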); settings: Csn5 deneddylation of SCF-Nedd8OG, 90 min, at 16.6 µM, stronger effect = higher value
[7] = target: 72 kDa type IV collagenase (Homo sapiens) (UniProt P08253); test: MMP-2 protease inhibition counter-screen, confirmation, counter-screen for CSN deneddylation inhibitor project, biochemical, fluorescence, single concentration (AID 720655;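 active = corrected plate-normalized z-score of 5 or more, or -5 or less, or inhibition of 15% or more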;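 also: plate controls were DMSO wells with enzyme for no effect and buffer wells lacking MMP-2 for full effect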); settings: recombinant MMP-2, FRET substrate fluorescence, 60 min; at 16.6 µM
Prothrombin (Bos taurus) = Prothrombin (Bos taurus) (UniProt P00735); test: bovine thrombin inhibition counter-screen, confirmation, counter-screen for CSN deneddylation inhibitor project, biochemical, fluorescence polarization, single concentration (AID 720656;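 active = inhibition at or above a set limit, with a fluorescence interference ratio between 0.5 and a set maximum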); settings: bovine thrombin cleavage of Ub4-pepOG, at 16.6 µM, stronger effect = higher value
[8] = fluorescence interference of Apaf-1 inhibitor hits, dose response, artefact control for Apaf-1 inhibitor project (AID 588538); settings: fluorescence interference counterscreen, Apaf-1 assay format

COP9 signalosome complex subunit 5 (Homo sapiens), sequence (Q92905 whole entry, looked up, one chain of several): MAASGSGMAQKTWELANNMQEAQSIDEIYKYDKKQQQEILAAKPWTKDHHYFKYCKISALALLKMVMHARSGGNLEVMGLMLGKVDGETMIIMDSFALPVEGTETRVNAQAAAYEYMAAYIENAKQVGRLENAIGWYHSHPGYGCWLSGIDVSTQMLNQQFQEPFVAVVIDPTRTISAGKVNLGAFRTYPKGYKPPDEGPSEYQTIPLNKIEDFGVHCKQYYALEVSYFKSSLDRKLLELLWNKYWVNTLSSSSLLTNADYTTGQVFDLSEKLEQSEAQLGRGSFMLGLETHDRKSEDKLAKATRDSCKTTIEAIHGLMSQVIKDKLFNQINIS
72 kDa type IV collagenase (Homo sapiens), sequence (P08253 whole entry, looked up): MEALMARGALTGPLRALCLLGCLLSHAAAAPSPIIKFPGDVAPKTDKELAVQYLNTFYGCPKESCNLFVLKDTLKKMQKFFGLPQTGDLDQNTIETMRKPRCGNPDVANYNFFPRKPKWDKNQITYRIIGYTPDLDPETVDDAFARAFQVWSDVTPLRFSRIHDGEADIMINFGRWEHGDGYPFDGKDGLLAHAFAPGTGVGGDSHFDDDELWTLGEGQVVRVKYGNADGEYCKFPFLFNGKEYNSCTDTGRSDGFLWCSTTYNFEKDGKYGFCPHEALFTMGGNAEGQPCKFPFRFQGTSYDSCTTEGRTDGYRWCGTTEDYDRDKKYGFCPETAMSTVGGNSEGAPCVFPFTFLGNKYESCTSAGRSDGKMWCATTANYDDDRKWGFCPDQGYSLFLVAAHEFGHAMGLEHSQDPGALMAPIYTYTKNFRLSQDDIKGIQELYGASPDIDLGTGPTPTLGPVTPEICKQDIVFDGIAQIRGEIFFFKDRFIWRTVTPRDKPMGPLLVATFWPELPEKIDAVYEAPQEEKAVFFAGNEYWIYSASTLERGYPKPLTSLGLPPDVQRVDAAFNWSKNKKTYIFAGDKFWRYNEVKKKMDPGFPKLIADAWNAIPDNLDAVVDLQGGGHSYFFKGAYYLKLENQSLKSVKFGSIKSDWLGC
Prothrombin (Bos taurus), sequence (P00735 whole entry, looked up): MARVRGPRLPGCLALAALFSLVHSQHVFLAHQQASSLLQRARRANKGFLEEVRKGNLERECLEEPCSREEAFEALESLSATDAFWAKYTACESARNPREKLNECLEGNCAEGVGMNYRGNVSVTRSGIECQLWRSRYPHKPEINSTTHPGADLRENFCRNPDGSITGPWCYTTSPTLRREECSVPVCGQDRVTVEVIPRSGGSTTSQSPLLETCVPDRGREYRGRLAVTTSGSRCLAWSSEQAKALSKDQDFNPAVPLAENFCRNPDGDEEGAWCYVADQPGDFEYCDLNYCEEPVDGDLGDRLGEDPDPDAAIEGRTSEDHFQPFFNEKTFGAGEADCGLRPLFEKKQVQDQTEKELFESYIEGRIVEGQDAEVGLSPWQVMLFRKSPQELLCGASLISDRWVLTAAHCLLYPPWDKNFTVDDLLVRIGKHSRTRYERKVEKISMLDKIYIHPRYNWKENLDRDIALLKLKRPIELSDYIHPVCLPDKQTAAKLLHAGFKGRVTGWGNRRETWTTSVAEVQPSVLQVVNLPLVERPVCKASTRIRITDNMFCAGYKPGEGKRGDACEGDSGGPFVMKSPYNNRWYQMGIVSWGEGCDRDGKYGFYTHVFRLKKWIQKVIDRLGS

SMILES: O=C1Nc2ccc([N+](=O)[O-])cc2C1=Nc1cccc(CO)c1
- inhibition [1]: 39.8%
- activation (fluorescence interference) [2]: -4.07%

SMILES: CCc1ccc(CNC(=O)C2CCN(c3nnc(C)c4c(C)n(-c5ccc(C)cc5)nc34)CC2)cc1
- inhibition [1]: 13.2%
- activation (fluorescence interference) [2]: 0.21%
- inhibition [3]: 23.7% (active)
- inhibition [4]: -2.57%
- inhibition [5]: 20.1%

SMILES: COc1ccc(N(CCC(=O)NCCc2ccccc2)S(=O)(=O)c2ccc(C)cc2C)cc1
- inhibition [1]: 35.9%
- activation (fluorescence interference) [2]: 3.62%

SMILES: Cc1ccc(N=C2NC(=O)/C(=C/C=C/c3ccco3)S2)cc1C
- inhibition [1]: 26.1%
- activation (fluorescence interference) [2]: 20.6%
- inhibition [6]: 25.6%
- inhibition [7]: 13.5%
- inhibition (Prothrombin (Bos taurus)): 7.38%

SMILES: CCOc1cc(/C=N/NC(=O)Cc2ccc(C(F)(F)F)cc2[N+](=O)[O-])c(Br)cc1OC
- inhibition [3]: 30.8% (active)

SMILES: COc1ccc(/C(C)=N/NC(=O)c2cccc(S(=O)(=O)N3CCCC3)c2)c(O)c1
- inhibition [3]: 34.4% (active)

SMILES: CC(=O)N(C(C)=O)c1ncc2c([nH]c3ccccc32)c1C#N
- inhibition [3]: 33.1% (active)

SMILES: O=C(CCCN1CCc2[nH]c3ccc(F)cc3c2C1)c1ccc(F)cc1
- inhibition [1]: 65.3% (active)
- activation (fluorescence interference) [2]: 4.85%
- IC50 [8]: > 100 µM

SMILES: Cc1oc(-c2ccccc2Cl)nc1CSCC(=O)N1CCCC1
- inhibition [3]: 25.7% (active)

SMILES: Cc1cc(Br)cc(/C=N/NC(=O)c2ccc3c(c2)OCO3)c1O
- inhibition [3]: 33% (active)

SMILES: Cc1c(CN(C)C)c2c(n1Cc1ccccc1)C(=O)c1ccc(Br)cc1-2
- inhibition [3]: 29.6% (active)

SMILES: CC(C)Cn1c(N)c(C(=O)NCc2cccs2)c2nc3ccccc3nc21
- inhibition [1]: 38.4%
- activation (fluorescence interference) [2]: 5.03%
- inhibition [6]: 99.2% (active)
- inhibition [7]: 1.55%
- inhibition (Prothrombin (Bos taurus)): -0.76%
